Rab9 promoter act = Rab9 promoter activation. Huh7 Rab9 promoter-luciferase reporter, luminescence, 24 h. Potency, µM (highest dose often 9.22 µM), for the others: at the top dose activation, negative = inhibition, actives largely listed as activators. actives 2.8% (n = 320,000); also: % of control where 0% means no effect; nearly all actives have a fitted effect of over 60% in size
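Steps: seed 1500 Huh7 Rab9-luc cells per well, rest 2 h at 37 °C; add compound in DMSO; incubate 24 h; add luciferase reagent, 10 min ambient; read luminescence.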
SMN2 splice up = enhancers of SMN2 splice variant expression; Potency, µM (top dose mostly 46.1 µM), for the others: at the highest dose activity change, positive = activation, usual class: activators; AID 1458; HEK293 SMN2-luciferase splicing reporter, luminescence, 30-36 h; actives 2.8% (n = 210,000); also: % of control where 0% means no effect; nearly all actives have a fitted effect of over 55% in size
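HEK293 cells carry an SMN2 […]–luciferase reporter in which exon 7 inclusion puts luciferase in frame. Cells were plated 10-12 h before compound addition, then incubated 30-36 h at 37C. ONE-Glo luminescence was read; sodium butyrate at 4.5 mM final served as control.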
ELG1 genotoxic = induces genotoxicity in HEK293T cells with luciferase-tagged ELG1 | Potency, µM (titrated, usually from 46 µM), inactives show top-dose activity change, positive = activation, most hits filed as activators | actives 1.3% (n = 330,000) | HEK293T ELG1-luciferase reporter, luminescence, 16 h; also: % of control where 0% means no effect; nearly all actives have a fitted effect of over 60% in size
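ELG1-luciferase HEK293T cells, 2,000/well; compound pinned in; 16 hr, 37 °C, 5% CO2; ONE-Glo, 30 min RT; luminescence on CCD imager.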
ELG1 repair inh = inhibitors of ELG1-dependent DNA repair in HEK293T cells; HEK293T ELG1-luciferase reporter, luminescence, 16 h; DNA damage induced by 5-fluorouridine; Potency, µM (titrated, usually from 46.1 µM), for inactives: at the top dose activity change, negative = inhibition, actives largely listed as inhibitors; actives 2.3% (n = 330,000); AID 504467; also: % is scaled to controls: 0 for no effect and ±100 for the full control effect; nearly all actives have a fitted effect of over 55% in size
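5-Fluorouridine DNA damage + compound/DMSO, 2,000 cells/well, 16 h, 37 °C/5% CO2. ONE-Glo, 30 min RT, luminescence. Readout = decrease in reporter signal.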
NPC1 promoter act = activators of NPC1 promoter; Huh7 NPC1 promoter luciferase reporter, 24 h; Potency, µM (series often up to 9.22 µM), inactives show top-dose activation, most hits filed as activators; actives 2.4% (n = 320,000); also: % of control where 0% means no effect; nearly all actives have a fitted effect of over 60% in size
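Stably transfected Huh7 (NPC1 promoter→luciferase), 1500 cells/well in Opti-MEM + 10% FBS, 2 h settle, then compound 24 h at 37 °C. Luminescence after 10 min with Amplite reagent.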
FLuc counter = firefly luciferase modulation, counter-screen for miR-21 project; P08659; purified FLuc, Km substrates, luminescence inhibition; Potency, µM (series often up to 57.5 µM), inactives show at the top dose activity change, negative = inhibition, hits mostly inhibitors; actives 6.9% (n = 360,000);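 also: plate controls were vehicle for no effect and reference inhibitor for full effect; nearly all actives have a fitted effect of over 55% in size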
Target sequence (P08659 whole entry, looked up): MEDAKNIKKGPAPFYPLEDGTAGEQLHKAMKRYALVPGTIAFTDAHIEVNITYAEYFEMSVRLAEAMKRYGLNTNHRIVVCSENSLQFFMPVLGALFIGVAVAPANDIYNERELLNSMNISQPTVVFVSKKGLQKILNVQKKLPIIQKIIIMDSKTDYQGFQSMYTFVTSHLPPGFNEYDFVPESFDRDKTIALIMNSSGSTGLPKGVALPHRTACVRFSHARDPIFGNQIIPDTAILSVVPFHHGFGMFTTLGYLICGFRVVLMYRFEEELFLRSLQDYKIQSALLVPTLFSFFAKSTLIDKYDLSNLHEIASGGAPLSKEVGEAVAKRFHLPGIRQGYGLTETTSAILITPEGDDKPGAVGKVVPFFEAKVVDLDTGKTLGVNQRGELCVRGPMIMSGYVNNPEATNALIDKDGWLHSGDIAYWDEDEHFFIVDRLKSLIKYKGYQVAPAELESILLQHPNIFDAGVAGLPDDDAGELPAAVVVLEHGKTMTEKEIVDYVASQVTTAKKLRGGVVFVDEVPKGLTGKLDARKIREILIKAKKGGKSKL
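Purified P. pyralis luciferase (10nM final) with 10uM D-luciferin and 10uM ATP (Km levels) in 50mM Tris acetate pH 7.5, 10mM Mg acetate, 0.01% Tween-20, 0.05% BSA; qHTS 6-point titration, ~60 µM downward; luminescence read.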
Numbers without * were called inactive; ? = inconclusive; . = no result given. An excerpt weighted towards active compounds, which were near 9.2% of everything screened. Calls follow the shape of the dose curve; as a rule, active = well fitted curve in the direction sought with a large enough effect; inconclusive = small, poorly fitted or top-dose-only effect, or another doubt; inactive = no such curve, though single readings can be large; an effect the other way counts as inactive or inconclusive. Potency is read from the fitted curve at half-maximal effect.

SMILES	Rab9 promoter act	SMN2 splice up	ELG1 genotoxic	ELG1 repair inh	NPC1 promoter act	FLuc counter
CN1C2CCC1/C(=C/c1cccn1C)C(=O)/C2=C\c1cccn1C	-1.1%	-50.0%	-10.4%	?	-1.8%	0.8%
CCc1cc2cc(C)cc(C)c2nc1SCC(=O)N1CCN(C(=O)c2ccco2)CC1	2.2%	-4.9%	-3.2%	8.2µM*	-1.1%	-3.5%
C=CCc1ccc(OCC(O)CO)c(OC)c1 (stereo not given)	4.6%	-22.9%	7.5%	?	13.4%	-10.9%
O=C(OC1CCN(c2ncc(C(F)(F)F)cc2Cl)CC1)c1ccc(Cl)cc1	0.6%	4.2%	-0.4%	4.1%	-3.0%	-1.0%
CCN(CC)C(=O)c1c(-c2ccccc2)c(-c2ccccc2)nn(C)c1=O	.	-3.4%	.	.	.	-6.2%
C(=N\Nc1nc(N2CCOCC2)nc(N2CCOCC2)n1)/c1ccco1	-0.2%	-12.4%	-3.4%	-28.3%	-6.0%	3.7%
Cc1ccc2nc(-c3cccc(NC(=O)c4cccc5ccccc45)c3)oc2c1	.	-9.2%	.	.	.	2.13µM*
CCOC(=O)c1c(NC(=O)c2ccc(C)cc2)sc2c1CC(C)(C)OC2	2.2%	-22.9%	-2.7%	8.2µM*	-0.7%	-3.6%
COc1cccc(NC(=O)c2cccs2)c1	?	12.6µM*	16.4µM*	?	?	16.9µM*
N#Cc1ccccc1COc1ccc(/C=C/C(=O)O)cc1	-18.3%	-18.0%	-2.5%	6.6%	-4.8%	2.39µM*
COc1cccc(C(=O)C2CCCN(C(=O)c3cccc(C#CC(C)(C)O)c3)C2)c1 (stereo not given)	-7.7%	-19.5%	-3.0%	16.4µM*	-1.4%	-18.2%
C=CCOc1ccc(/C=C/C(C)=N\O)cc1	2.82µM*	.	?	?	2.82µM*	6.75µM*
COc1ccc(/C=C2\SC(=O)N(CC(=O)NCCCn3ccnc3)C2=O)cc1	29.0%	.	12.8%	?	26.6%	9.53µM*
COc1cc(/C=N/Nc2nc(Nc3ccccc3)nc(N3CCCCC3)n2)ccc1OCC(=O)O	17.2%	15.4%	-2.3%	9.1%	12.0%	0.953µM*
O=C(O)CCCCCN1C(=O)/C(=C\c2ccc(-c3ccc(Cl)cc3)o2)SC1=S	-4.2%	.	3.7%	16.8%	-2.5%	?
COC(=O)C(Cc1c[nH]c2ccccc12)NC(=O)c1ccc2nc[nH]c2c1 (stereo not given)	-1.8%	.	2.7%	?	-3.1%	2.39µM*
COC(=O)c1c(NC(=O)c2ccco2)sc2c1CC(C)(C)NC2(C)C	1.6%	.	-10.8%	9.2µM*	-0.2%	-2.2%
CCc1ccccc1NC(=O)CC1SCCNC1=O (stereo not given)	-5.7%	4.5%	19.7%	16.1%	-3.5%	-0.9%
CC(C)(C)c1ccc(C(=O)Nc2cccc(S(=O)(=O)NC3=NCCC3)c2)cc1	?	.	2.7%	?	2.51µM*	0.135µM*
COC(=O)CSc1ncc(S(=O)(=O)c2ccccc2)c(=O)[nH]1	-3.7%	.	-2.6%	9.4%	1.1%	4.1%
CC(C)=CCC/C(C)=C/CNC(=O)C[C@H]1C[C@H](C(=O)N2CCOCC2)[C@@]2(CCC3CCCC3)c3[nH]c4cc(CCC(=O)N(C)C)ccc4c3CCN2C1=O	.	.	-1.3%	23.1µM*	.	.
CCC(=O)Oc1ccc(NC(=O)CSCc2ccccc2)cc1	?	-6.9%	?	?	26.3%	-17.6%
Cc1cccc(C(=O)Nc2ccc3nc(SCC(=O)N4CCc5ccccc54)sc3c2)c1	.	.	.	.	.	-2.0%
CCCC(=O)Nc1ccc(C(=O)NNC(=S)NC(=O)c2ccc(Br)o2)cc1	-2.0%	-20.9%	-10.4%	?	1.1%	?
COc1ccc(/C=C2\SC(=O)N(CCc3nnc(N)s3)C2=O)cc1	1µM*	.	?	?	2.51µM*	1.9µM*
SMILES	Rab9 promoter act	SMN2 splice up	ELG1 genotoxic	ELG1 repair inh	NPC1 promoter act	FLuc counter
Cc1cccc(Nc2ccccc2C(=O)O)c1C	0.7%	-11.3%	1.4%	3.5%	1.8%	?
Cc1c(C)c(C)c(CN2CCCC2)c(C)c1C	-9.6%	.	-2.5%	0.0%	-0.5%	0.6%
Cc1ccc(-c2nc(N)sc2-c2ccccc2)cc1C	-2.8%	-1.4%	2.0%	-4.3%	-0.7%	-13.7%
N#C[C@H]1[C@H](c2ccccc2)[C@](C#N)(C(=O)c2ccccc2)[C@@H]2C=Cc3ccccc3N21	.	-70.9%	2.4%	12.6µM*	8.9%	?
Cc1ccc(S(=O)(=O)NCC(=O)N2CCOCCOCCOCC2)cc1	-1.5%	.	1.3%	0.9%	0.6%	-0.9%
COc1ccc(-n2nc3ccc(NC(=O)c4cccc(OCCC(C)C)c4)cc3n2)cc1	.	5.1%	.	.	.	1.1%
O=[N+]([O-])c1ccc2ncnc(Nc3ccc4c(c3)OCCO4)c2c1	0.3%	-0.6%	-9.1%	?	14.2%	-0.2%
CC(C)n1ncc2c(C(=O)Nc3cccc(S(=O)(=O)N(C)C)c3)cc(C3CC3)nc21	2.7%	.	-9.5%	20.6µM*	-1.6%	0.0%
CC(=O)COc1ccc2c(C)c(-c3ccccc3)c(=O)oc2c1	3.16µM*	-7.0%	6.9%	?	?	16.9µM*
CC(C)C(=O)Nc1cccc(-c2csc(-c3ccccc3)n2)c1	-0.9%	?	-0.5%	9.8%	-2.0%	16.9µM*
O=C(O)c1cccc(N/N=C/c2cccs2)c1	?	0.141µM*	?	?	?	0.426µM*
C/C(=N\NC(=O)c1ccc(NS(=O)(=O)c2cccs2)cc1)c1ccc(C(C)(C)C)cc1	-7.1%	?	0.1%	?	-0.4%	12µM*
COc1ccc(S(=O)(=O)N2CCN(CC(=O)NC3CC3)CC2)cc1	3.9%	.	4.1%	7.8%	1.5%	-0.5%
CC1CCCN(S(=O)(=O)c2cc3c4c(c2)CCN4C(=O)CC3)C1 (stereo not given)	0.2%	.	-3.8%	0.0%	0.9%	0.6%
CCNC(=O)C1CCCN(c2nn3cc(-c4ccc(C)cc4)nc3s2)C1 (stereo not given)	.	.	.	.	.	1.2µM*
CCc1ccc(-c2nc(CSCC(=O)N3CCN(c4ccccn4)CC3)c(C)o2)cc1	-26.1%	.	-11.4%	?	-9.5%	?
CC(=O)N(C)c1ccc(NS(=O)(=O)c2cc(Cl)ccc2Cl)cc1	-11.9%	-2.0%	-1.4%	-0.5%	-3.7%	0.4%
C=CCc1ccc(OCCCCN2CCC(C)CC2)c(OC)c1	-2.0%	-12.8%	-0.8%	7.7%	6.4%	0.8%
O=S(=O)(Nc1cccc2ccccc12)c1cccs1	19.8%	.	3.8%	15.0%	2.9%	1.3%
